TTR transcr act: activators of transthyretin transcription. activation, % at 16.7 µM. actives 1.3% (n = 92,000). SH-SY5Y TTR promoter Gaussia luciferase, luminescence; 100% = recombinant luciferase protein wells. AID 1117267;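 active = activation above the mean of all tested compounds plus 3 SD, cut at about 9.5% in these data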;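 note: cells exposed to compounds for one day before reading; 0% = median of all test compound wells on the plate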
TTR inh HuH7: decreases TTR transcription in HuH7 cells in activator counter-screen; inhibition, % at 16.7 µM; HuH7 TTR promoter-Gaussia luciferase reporter, luminescence; shares compounds with TTR transcr act; actives 4% (n = 1,100);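 active = average inhibition above the solvent-only control wells' mean plus 3 SD, cut at about 15% in these data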;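 note: 0% = cells with DMSO only and 100% = cells with inhibitor control FD; inhibitors lower well luminescence so higher value means more inhibition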
TTR act confirm: confirmation of human transthyretin transcription activators; shares compounds with TTR transcr act; 1,100 tested, under 10 active; SHSY5Y TTR promoter Gaussia luciferase, luminescence; 100% = purified Lucia enzyme wells, no cells; activation, % at 16.7 µM; AID 1117280;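 active = mean activation above a set limit taken from the earlier primary screen, cut at about 11% in these data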;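 note: 0% = DMSO-treated cells and 100% = recombinant Lucia luciferase without cells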
Starred values were filed as active, the others as inactive. Many of the other results were omitted from the sample, so hits are more common in it than they were.

SMILES	TTR transcr act	others
O=c1c2c3c(sc2n2c(=S)[nH]nc2n1-c1ccccc1)CCC3	1
N#Cc1ccccc1S(=O)(=O)N1CCN(C(=O)C2CCCCC2)CC1	1
COc1ccc(NC(=O)c2cc(-c3ccc(OC)c(OC)c3)on2)cc1OC	0
Cn1c(SCC(=O)N2CCCCCC2)nnc1-c1ccco1	2
Cc1sccc1/C=N/NC(=O)c1cccc2ccccc12	-2
CCOC(=O)/C(=C\c1ccc(C)cc1)NC(=O)c1ccccc1	4
Cc1ccc(Nc2ccc([N+](=O)[O-])cn2)cc1Cl	1
COc1cccc(NC(=O)C2Cc3ccccc3CN2C(=O)c2ccco2)c1 (centres undefined)	1
O=C(CCN1C(=O)c2ccccc2C1=O)N1CCN(c2ccccn2)CC1	0
Cn1c(SCc2nc3ccccc3s2)nnc1-c1cccs1	-4
COc1ccc(CCn2c(C)nc3ccccc3c2=O)cc1OC	0
Cc1ccc(-n2c(=O)c3c4c(sc3n3c(=S)[nH]nc23)CCC4)cc1	15*	TTR inh HuH7=-8;TTR act confirm=2
NC(=O)C1CCN(c2nnnn2-c2ccccc2)CC1	10*	TTR inh HuH7=-13;TTR act confirm=-1
Cc1cccc(C)c1NC(=O)CN1CCN(C(=O)c2ccc(OCc3cn4ccccc4n3)cc2)CC1	3
Cc1ccc(-c2c3c(nc4sc(C(N)=O)c(N)c24)CCCC3)o1	-1
COc1cc(O)c(C(CC(=O)N2CC(C)OC(C)C2)c2ccc3c(c2)OCO3)c(OC)c1 (centres undefined)	0
FC(F)(F)c1cc(CNC2CCC23CCCCC3)ccc1Cl (centres undefined)	1
CSC1=NCCN1C(=O)C(C)Oc1ccccc1 (centres undefined)	-1
O=C1CN(c2nc(-c3cccnc3)nc3scc(-c4ccccc4)c23)CCN1	13*	TTR inh HuH7=-5;TTR act confirm=-1
Cc1ccccc1CN1CCCCC(NC(=O)c2ccccc2F)C1=O (centres undefined)	-1
CCN(C(=O)CSc1nnc(-c2cccc(F)c2)n1N)c1c(N)n(Cc2ccccc2)c(=O)[nH]c1=O	-1
CC1(c2nnnn2-c2ccc3c(c2)OCCO3)CCC(=O)N1CCc1c[nH]c2ccccc12 (centres undefined)	1
COC(=O)c1cnn(-c2ccc(Cl)cc2)c1/C=N/NC(=S)Nc1ccccc1	-2
CC1(C)C2C(Cl)(Cl)C2(C)c2ccccc2N1C=O (centres undefined)	7
CCCC1CCC(C(=O)n2nc(N)c3cc4ccc(OC)cc4nc32)CC1 (centres undefined)	-1
SMILES	TTR transcr act	others
Cc1ccccc1-c1nnn(CC(=O)Nc2ccc3c(c2)OCCO3)n1	3
N#CCCCc1cc2cc(F)ccc2cn1	4
CCCCc1cc(=O)oc2cc(OCC(=O)NCCN3CCOCC3)c(Cl)cc12	11*	TTR inh HuH7=-25;TTR act confirm=2
CC(C)OC(=O)/C(=C\c1ccccc1)NC(=O)c1ccccc1	0
Nc1nc2cc(S(=O)(=O)N3CCOCC3)ccc2o1	1
CCOC(=O)c1c(C)[nH]c(C)c1S(=O)(=O)NC1CCN(C(=O)OCC)CC1	-1
COc1ccccc1-n1nnnc1SCC(=O)N1CCCC1=O	0
OCCCNc1ncnc2[nH]ncc12	4
CCCCC(=O)Nc1ccnc(-c2cccnc2)n1	0
CC1(C)O[C@@H](CC(=O)O)[C@]23CO[C@H](C(=O)[C@]4(C)C2CC[C@@]2(C)[C@H](c5ccoc5)OC(=O)C5O[C@]524)[C@@H]13 (some centres undefined)	22*	TTR inh HuH7=-2;TTR act confirm=1
CC(C)c1nc2sc3c(=O)[nH]c(=S)[nH]c3c2c2c1CCCC2	0
Cc1c(CC(C)C)nc(N)c(C#N)c1-c1ccccc1	0
CCn1c(N)cc(=O)[nH]c1=S	3
COc1ccc(/C=C(\C#N)C(=O)OCC(=O)NC(C)c2ccccc2)cc1 (centres undefined)	17*	TTR inh HuH7=-12;TTR act confirm=0
O=S1(=O)c2ccc(N3CCCC3)cc2Oc2ccccc2CN1Cc1cn(Cc2ccc(F)cc2)nn1	0
c1ccc(-c2nnc(CSc3nnc(-c4cccs4)o3)o2)cc1	1
O=C(COc1ncnc2ccccc12)Nc1cc([N+](=O)[O-])ccc1Cl	38*	TTR inh HuH7=-4;TTR act confirm=0
O=C1NC(=O)N(C2CCCCC2)CC1Br (centres undefined)	25*	TTR inh HuH7=-4;TTR act confirm=-1
COc1ccccc1N(C(=O)c1snc(C(N)=O)c1N)C(C(=O)NCCC(C)C)c1ccco1 (centres undefined)	-1
CN(CC(=O)N1CCCCCC1)S(=O)(=O)c1ccc(Br)s1	-2
COc1ccc(C(=O)C2CCCN(C(=O)c3c4c(nn3C)CCCC4)C2)cc1F (centres undefined)	2
O=C(N/N=C\C=C\c1ccco1)c1cncc(Br)c1	13*	TTR inh HuH7=-2;TTR act confirm=0
CC1(C)CC(=O)C=C(c2ccc(I)cc2)C1	2
Cc1cc(O)c2c(C)c(CC(=O)N3CCN(C(=O)C4COc5ccccc5O4)CC3)c(=O)oc2c1 (centres undefined)	9.8*	TTR inh HuH7=10;TTR act confirm=-1
CCOC(=O)[C@H]1[C@H]2COc3ccc(Br)cc3[C@@H]2N2C(=O)c3cc(OC)c(OC)cc3NC(=O)[C@@]12C	-2
SMILES	TTR transcr act	others
O=c1[nH]n(-c2ccc(Cl)cc2)c2ncccc12	14*	TTR inh HuH7=0;TTR act confirm=-1
COc1cc2c(cc1OC)CN(C(=O)CN1CCN(S(=O)(=O)c3ccccc3)CC1)CC2	2
Cc1ccc(CN2CCCCC(NC(=O)c3cccc(F)c3)C2=O)cc1 (centres undefined)	1
CCCCC1CCC(c2nc(-c3cccnc3)no2)CC1 (centres undefined)	13*	TTR inh HuH7=1;TTR act confirm=0
CCC(C)N1C(=O)c2ccccc2C1C(=O)NC1CCCCCC1 (centres undefined)	15*	TTR inh HuH7=-24;TTR act confirm=0
Cc1ccc(C(=O)CCC(=O)Nc2cc(C)ccn2)cc1	1
CCCCNS(=O)(=O)CC1NCCc2ccccc21 (centres undefined)	-1
CC(OC(=O)C1=COCCO1)C(=O)NC1(C#N)CCCCC1 (centres undefined)	-1
C[C@]12c3[nH]c4ccccc4c3CCN1C(=O)C(CC(=O)NCCC1=CCCCC1)C[C@@H]2C(=O)N1CCCCC1 (some centres undefined)	0
COC(=O)CSC1=C(C#N)C(c2ccccc2F)CC(=O)N1 (centres undefined)	-1
O=C(CSc1cccc[n+]1[O-])Nc1ccc(Cl)cc1F	11*	TTR inh HuH7=-10;TTR act confirm=1
CCCCSc1nc(O)c(Cc2ccccc2)c(=O)[nH]1	2
